Assay results as given in the supplement of paper PMC10849652.
Of roughly 8,800 targets only a part is listed; those with a hit were picked by preference. About 0.5% of all pairs of compound and target were hits.

Tests used:
Assay in all cases: log2 fold change, soluble protein after heating vs DMSO (PISA); higher = thermal stabilisation; K562 lysate, 10 uM; active = over 0.2 and 3.5 SD of the protein, either way, in both replicates (recomputed)
nilotinib = compound: Cc1cn(-c2cc(NC(=O)c3ccc(C)c(Nc4nccc(-c5cccnc5)n4)c3)cc(C(F)(F)F)c2)cn1 [nilotinib]
Outline: (§1)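 Thermal stability, expressed as log-two fold change relative to solvent controls, is given from duplicates. Crude K562 extract in PBS pH 7.4 with 1 mM MgCl2, at 1 mg/mL protein, was treated with 10 μM compound for 30 min and heated in aliquots for 3 min across 48°C-58°C. After pooling, adjustment to 0.5% NP-40 at 4°C and centrifugation at 21,000xg for 90 min, supernatant protein was measured by TMTpro 16plex LC-MS/MS with channel sums equalised.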

[1] = compound: Cc1nc(Nc2n[nH]c3c2CN(C(=O)N[C@H](CN(C)C)c2ccccc2)C3(C)C)c2sccc2n1
Outline: as §1

dasatinib = compound: Cc1nc(Nc2ncc(C(=O)Nc3c(C)cccc3Cl)s2)cc(N2CCN(CCO)CC2)n1 [dasatinib]
Outline: as §1

[2] = compound: Cc1ncc(-c2ccnc(Nc3ccc(S(C)(=O)=O)cc3)n2)n1C(C)C
Outline: as §1

[3] = compound: Cn1cc(-c2ccc3c(c2)CCN3C(=O)Cc2cccc(C(F)(F)F)c2)c2c(N)ncnc21
Outline: as §1

quisinostat = compound: Cn1cc(CNCC2CCN(c3ncc(C(=O)NO)cn3)CC2)c2ccccc21 [quisinostat]
Outline: as §1

tipifarnib = compound: Cn1cncc1[C@@](N)(c1ccc(Cl)cc1)c1ccc2c(c1)c(-c1cccc(Cl)c1)cc(=O)n2C [tipifarnib]
Outline: as §1

[4] = compound: NC(=O)Nc1cc(-c2cccc(F)c2)sc1C(=O)N[C@H]1CCCNC1
Outline: as §1

[5] = compound: NC(=O)c1cnc(N[C@@H]2CCCC[C@@H]2N)nc1Nc1cccc(-n2nccn2)c1
Outline: as §1

[6] = compound: NC1(c2ccc(-c3nc4ccn5c(=O)[nH]nc5c4cc3-c3ccccc3)cc2)CCC1
Outline: as §1

[7] = compound: NCC(=O)Nc1ccc(-n2nc(C(F)(F)F)cc2-c2ccc3c(ccc4ccccc43)c2)cc1
Outline: as §1

vorinostat = compound: O=C(CCCCCCC(=O)Nc1ccccc1)NO [vorinostat]
Outline: as §1

silmitasertib = compound: O=C(O)c1ccc2c(c1)nc(Nc1cccc(Cl)c1)c1ccncc12 [silmitasertib]
Outline: as §1

[8] = compound: O=C1NC(=O)C(c2cnc3ccccn23)=C1c1cn2c3c(cc(F)cc13)CN(C(=O)N1CCCCC1)CC2
Outline: as §1

entospletinib = compound: c1cn2cc(-c3ccc4cn[nH]c4c3)nc(Nc3ccc(N4CCOCC4)cc3)c2n1 [entospletinib]
Outline: as §1

Measured: log2 fold change

EBP (UniProt Q15125)
Chain of UniProt Q15125 (Q15125 whole entry, looked up): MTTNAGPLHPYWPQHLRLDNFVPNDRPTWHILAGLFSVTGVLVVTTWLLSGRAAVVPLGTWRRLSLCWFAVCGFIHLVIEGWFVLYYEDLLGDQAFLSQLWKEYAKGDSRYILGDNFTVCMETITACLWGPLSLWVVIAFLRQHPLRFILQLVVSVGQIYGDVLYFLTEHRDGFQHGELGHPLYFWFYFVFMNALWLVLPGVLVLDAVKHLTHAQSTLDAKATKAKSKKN
inactive: nilotinib 0.081 | [1] -0.016 | dasatinib -0.05 | [2] 0.018 | [3] -0.137 | quisinostat 0.038 | tipifarnib -0.03 | [4] 0.042 | [5] -0.006 | [6] -0.05 | [7] 0.134 | vorinostat 0.1 | silmitasertib -0.033 | [8] 0.097 | entospletinib 0.013

EPN2 (UniProt O95208)
inactive: nilotinib -0.001 | [1] 0.01 | dasatinib -0.011 | [2] 0.017 | [3] 0.054 | quisinostat -0.016 | tipifarnib -0.07 | [4] 0.021 | [5] 0.01 | [6] -0.016 | [7] -0.005 | vorinostat 0.156 | silmitasertib 0.02 | [8] -0.001 | entospletinib 0.012

EXOC4 (UniProt Q96A65)
Chain of UniProt Q96A65 (Q96A65 whole entry, looked up): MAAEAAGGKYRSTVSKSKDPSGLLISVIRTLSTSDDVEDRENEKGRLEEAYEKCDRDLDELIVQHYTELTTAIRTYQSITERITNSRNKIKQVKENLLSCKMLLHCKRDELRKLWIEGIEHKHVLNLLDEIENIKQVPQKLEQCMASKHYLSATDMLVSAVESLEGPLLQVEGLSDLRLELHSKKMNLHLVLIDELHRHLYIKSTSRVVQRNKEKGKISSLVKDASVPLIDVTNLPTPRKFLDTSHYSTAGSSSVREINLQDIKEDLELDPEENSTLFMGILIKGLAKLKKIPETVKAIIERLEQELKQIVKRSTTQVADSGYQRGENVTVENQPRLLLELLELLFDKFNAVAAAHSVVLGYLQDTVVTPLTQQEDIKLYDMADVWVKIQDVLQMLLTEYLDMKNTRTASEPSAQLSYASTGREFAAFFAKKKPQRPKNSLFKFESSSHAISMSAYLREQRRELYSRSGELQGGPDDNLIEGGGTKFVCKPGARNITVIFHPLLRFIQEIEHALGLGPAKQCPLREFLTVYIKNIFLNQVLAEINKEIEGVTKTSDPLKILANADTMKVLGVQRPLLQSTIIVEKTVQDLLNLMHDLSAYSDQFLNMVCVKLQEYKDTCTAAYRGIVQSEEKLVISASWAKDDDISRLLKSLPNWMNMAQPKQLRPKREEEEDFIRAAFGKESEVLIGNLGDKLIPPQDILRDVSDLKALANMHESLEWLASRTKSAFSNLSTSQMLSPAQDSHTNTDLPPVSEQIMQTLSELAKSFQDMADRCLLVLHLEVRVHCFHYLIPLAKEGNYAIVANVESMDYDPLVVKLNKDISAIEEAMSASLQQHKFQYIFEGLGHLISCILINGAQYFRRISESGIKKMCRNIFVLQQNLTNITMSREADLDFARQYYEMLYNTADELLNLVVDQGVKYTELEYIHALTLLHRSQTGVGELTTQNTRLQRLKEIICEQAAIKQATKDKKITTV
active: vorinostat -0.389
inactive: nilotinib 0.015 | [1] -0.012 | dasatinib -0.083 | [2] 0.015 | [3] 0.072 | quisinostat -0.009 | tipifarnib -0.036 | [4] 0.053 | [5] 0.013 | [6] -0.068 | [7] 0.009 | silmitasertib 0.041 | [8] -0.022 | entospletinib -0.006

FLAD1 (UniProt Q8NFF5)
inactive: nilotinib 0.051 | [1] -0.026 | dasatinib 0.002 | [2] 0.024 | [3] 0.019 | quisinostat -0.129 | tipifarnib 0 | [4] 0.03 | [5] 0.017 | [6] -0.026 | [7] -0.012 | silmitasertib 0.102 | [8] -0.005 | entospletinib 0.037
active: vorinostat -0.397

GEMIN5 (UniProt Q8TEQ6)
active: vorinostat -0.479
inactive: nilotinib -0.003 | [1] -0.001 | dasatinib -0.046 | [2] 0.001 | [3] 0.037 | quisinostat -0.102 | tipifarnib 0.015 | [4] 0.031 | [5] 0.003 | [6] -0.027 | [7] 0 | silmitasertib 0.004 | [8] -0.001 | entospletinib 0.004

DUS2 (UniProt Q9NX74)
active: silmitasertib 0.555
inactive: nilotinib 0.021 | [1] -0.035 | dasatinib 0.037 | [2] 0.011 | [3] -0.024 | quisinostat 0.088 | tipifarnib -0.019 | [4] 0 | [5] 0.014 | [6] -0.045 | [7] -0.01 | vorinostat -0.014 | [8] -0.037 | entospletinib -0.042

EDC4 (UniProt Q6P2E9)
Chain of UniProt Q6P2E9 (Q6P2E9 whole entry, looked up): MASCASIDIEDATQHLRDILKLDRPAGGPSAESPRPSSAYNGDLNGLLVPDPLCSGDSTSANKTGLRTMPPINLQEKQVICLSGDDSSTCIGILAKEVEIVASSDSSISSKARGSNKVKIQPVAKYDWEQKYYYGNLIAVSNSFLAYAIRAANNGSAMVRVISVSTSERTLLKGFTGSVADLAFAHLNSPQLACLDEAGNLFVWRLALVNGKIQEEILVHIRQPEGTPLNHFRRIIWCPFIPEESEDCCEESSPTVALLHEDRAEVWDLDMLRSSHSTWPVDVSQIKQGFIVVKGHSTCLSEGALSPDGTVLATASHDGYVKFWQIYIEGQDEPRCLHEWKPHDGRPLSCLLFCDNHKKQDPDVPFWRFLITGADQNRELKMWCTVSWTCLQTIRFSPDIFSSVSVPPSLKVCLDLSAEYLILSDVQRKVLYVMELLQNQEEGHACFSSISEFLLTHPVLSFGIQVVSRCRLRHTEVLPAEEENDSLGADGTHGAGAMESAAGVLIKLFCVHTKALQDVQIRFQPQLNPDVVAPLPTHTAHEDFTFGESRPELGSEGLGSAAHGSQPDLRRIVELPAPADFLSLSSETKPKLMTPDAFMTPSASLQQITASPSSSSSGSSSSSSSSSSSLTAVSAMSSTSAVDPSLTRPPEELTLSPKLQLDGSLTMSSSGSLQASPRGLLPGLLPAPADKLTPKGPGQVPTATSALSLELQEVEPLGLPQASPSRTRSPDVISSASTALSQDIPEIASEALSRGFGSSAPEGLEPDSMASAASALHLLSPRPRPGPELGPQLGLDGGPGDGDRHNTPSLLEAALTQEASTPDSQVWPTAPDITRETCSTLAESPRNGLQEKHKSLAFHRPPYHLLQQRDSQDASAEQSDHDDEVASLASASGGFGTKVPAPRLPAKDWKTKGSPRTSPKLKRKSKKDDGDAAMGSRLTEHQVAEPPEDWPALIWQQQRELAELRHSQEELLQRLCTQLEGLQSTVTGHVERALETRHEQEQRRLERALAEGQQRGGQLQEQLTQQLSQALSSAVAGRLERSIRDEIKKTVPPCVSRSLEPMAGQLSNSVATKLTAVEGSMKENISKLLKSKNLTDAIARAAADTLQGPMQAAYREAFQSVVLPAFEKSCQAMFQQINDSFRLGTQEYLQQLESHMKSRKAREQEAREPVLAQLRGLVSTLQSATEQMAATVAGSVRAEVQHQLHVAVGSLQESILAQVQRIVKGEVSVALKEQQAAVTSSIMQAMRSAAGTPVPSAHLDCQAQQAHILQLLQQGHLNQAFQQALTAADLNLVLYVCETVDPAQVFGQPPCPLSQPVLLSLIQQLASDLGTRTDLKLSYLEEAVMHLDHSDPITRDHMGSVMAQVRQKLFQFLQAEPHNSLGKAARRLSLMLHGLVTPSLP
inactive: nilotinib 0 | [1] 0.007 | dasatinib -0.058 | [2] 0.007 | [3] -0.002 | quisinostat -0.071 | tipifarnib -0.001 | [4] 0.01 | [5] 0.027 | [6] 0.011 | [7] 0.045 | silmitasertib 0.011 | [8] 0.004 | entospletinib 0.02
active: vorinostat -0.453

EIF2AK1 (UniProt Q9BQI3)
Chain of UniProt Q9BQI3 (Q9BQI3 whole entry, looked up): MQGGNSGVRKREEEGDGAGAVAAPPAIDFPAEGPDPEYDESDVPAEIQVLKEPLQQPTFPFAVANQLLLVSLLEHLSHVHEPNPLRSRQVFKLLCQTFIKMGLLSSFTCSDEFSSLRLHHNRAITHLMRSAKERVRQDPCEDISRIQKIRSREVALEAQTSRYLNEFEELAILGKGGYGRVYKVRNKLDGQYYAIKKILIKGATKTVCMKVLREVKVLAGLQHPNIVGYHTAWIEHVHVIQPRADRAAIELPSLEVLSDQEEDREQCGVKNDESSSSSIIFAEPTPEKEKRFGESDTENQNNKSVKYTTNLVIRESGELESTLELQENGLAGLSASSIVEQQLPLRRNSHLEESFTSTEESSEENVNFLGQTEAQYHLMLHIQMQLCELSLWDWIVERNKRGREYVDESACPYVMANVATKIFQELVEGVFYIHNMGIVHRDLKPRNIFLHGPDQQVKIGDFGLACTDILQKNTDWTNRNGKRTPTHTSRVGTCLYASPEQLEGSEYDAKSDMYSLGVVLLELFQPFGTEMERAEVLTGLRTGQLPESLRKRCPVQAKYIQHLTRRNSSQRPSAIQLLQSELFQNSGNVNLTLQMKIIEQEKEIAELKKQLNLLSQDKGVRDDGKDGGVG
inactive: nilotinib -0.006 | [1] 0.211 | dasatinib -0.027 | [2] -0.154 | [3] 0.078 | quisinostat -0.077 | tipifarnib 0.007 | [4] -0.031 | [5] 0.062 | [6] 0.021 | [7] -0.089 | vorinostat -0.18 | silmitasertib 0.03 | [8] -0.059 | entospletinib 0.009

ERCC4 (UniProt Q92889)
Chain of UniProt Q92889 (Q92889 whole entry, looked up): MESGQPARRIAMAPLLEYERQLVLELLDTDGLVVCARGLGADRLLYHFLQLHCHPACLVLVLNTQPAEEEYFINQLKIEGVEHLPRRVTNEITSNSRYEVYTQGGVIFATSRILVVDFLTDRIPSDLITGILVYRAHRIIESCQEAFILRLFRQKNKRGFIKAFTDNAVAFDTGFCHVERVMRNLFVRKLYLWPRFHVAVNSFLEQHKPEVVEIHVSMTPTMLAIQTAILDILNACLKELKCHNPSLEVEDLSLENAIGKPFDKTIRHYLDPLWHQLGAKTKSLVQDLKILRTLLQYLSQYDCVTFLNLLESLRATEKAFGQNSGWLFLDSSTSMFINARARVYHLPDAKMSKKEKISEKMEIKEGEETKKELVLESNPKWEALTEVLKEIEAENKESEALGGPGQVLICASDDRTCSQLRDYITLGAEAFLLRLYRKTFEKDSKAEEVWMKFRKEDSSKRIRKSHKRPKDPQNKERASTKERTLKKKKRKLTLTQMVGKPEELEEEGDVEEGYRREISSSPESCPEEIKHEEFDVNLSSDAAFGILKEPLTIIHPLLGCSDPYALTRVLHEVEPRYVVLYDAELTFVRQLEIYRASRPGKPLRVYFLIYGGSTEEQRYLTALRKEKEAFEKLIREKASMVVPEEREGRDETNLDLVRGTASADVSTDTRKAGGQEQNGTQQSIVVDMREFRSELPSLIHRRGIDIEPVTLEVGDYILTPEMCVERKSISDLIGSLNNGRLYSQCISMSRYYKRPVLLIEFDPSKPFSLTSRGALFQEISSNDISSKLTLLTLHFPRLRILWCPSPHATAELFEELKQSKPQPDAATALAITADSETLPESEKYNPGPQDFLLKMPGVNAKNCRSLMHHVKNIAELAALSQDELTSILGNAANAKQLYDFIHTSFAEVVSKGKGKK
inactive: nilotinib -0.047 | [1] -0.002 | dasatinib 0.01 | [2] -0.05 | [3] 0.033 | quisinostat -0.105 | tipifarnib -0.007 | [4] 0.041 | [5] 0.027 | [6] -0.004 | [7] 0.026 | silmitasertib 0.002 | [8] -0.065 | entospletinib 0.021
active: vorinostat -0.241

FAM118A (UniProt Q9NWS6)
Chain of UniProt Q9NWS6 (Q9NWS6 whole entry, looked up): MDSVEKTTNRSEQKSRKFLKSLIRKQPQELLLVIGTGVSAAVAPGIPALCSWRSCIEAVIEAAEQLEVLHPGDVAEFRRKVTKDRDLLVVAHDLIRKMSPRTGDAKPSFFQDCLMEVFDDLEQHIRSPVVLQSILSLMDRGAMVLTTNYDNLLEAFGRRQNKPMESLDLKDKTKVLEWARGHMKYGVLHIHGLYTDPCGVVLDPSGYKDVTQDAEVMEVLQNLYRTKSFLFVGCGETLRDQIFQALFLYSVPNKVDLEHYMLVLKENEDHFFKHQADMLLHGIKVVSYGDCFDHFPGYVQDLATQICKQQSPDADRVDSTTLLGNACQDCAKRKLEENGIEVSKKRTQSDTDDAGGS
active: vorinostat -0.834
inactive: nilotinib -0.017 | [1] -0.03 | dasatinib -0.043 | [2] -0.003 | [3] -0.082 | quisinostat -0.103 | tipifarnib 0.016 | [4] 0.013 | [5] 0.003 | [6] -0.023 | [7] 0.027 | silmitasertib 0.024 | [8] -0.003 | entospletinib -0.014

ETHE1 (UniProt O95571)
Chain of UniProt O95571 (O95571 whole entry, looked up): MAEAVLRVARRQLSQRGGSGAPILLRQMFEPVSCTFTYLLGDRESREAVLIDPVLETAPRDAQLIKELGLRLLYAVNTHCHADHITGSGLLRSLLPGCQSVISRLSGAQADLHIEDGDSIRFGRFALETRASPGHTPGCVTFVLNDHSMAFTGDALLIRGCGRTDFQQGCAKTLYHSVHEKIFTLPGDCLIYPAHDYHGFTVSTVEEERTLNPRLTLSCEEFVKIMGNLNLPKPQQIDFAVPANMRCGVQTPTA
active: nilotinib 0.25
inactive: [1] -0.124 | dasatinib -0.037 | [2] 0.095 | [3] -0.046 | quisinostat -0.015 | tipifarnib -0.181 | [4] 0.055 | [5] 0 | [6] -0.002 | [7] -0.01 | vorinostat -0.113 | silmitasertib 0.009 | [8] 0 | entospletinib -0.02
